Test results taken from PubChem BioAssay (Tox21).
Inconclusive results are not listed. Unmarked numbers belong to inactive results. Active and inactive are the calls of the source. The call rests on the fitted dose curve; in most records, active means well fitted activation curve with a large enough effect in the signal ratio in the repeat runs (not every such curve was filed as active); inconclusive means weak or mixed curves; inactive means flat fitted curve, though single readings scatter; the % refers to the signal ratio.

Assay: qHTS assay to identify small molecule agonists of H2AX (AID 1224845)
Conditions: CHO-K1 phospho-H2AX Ser139 HTRF, 3 h; series mostly up to 154 µM; activation (H2AX phosphorylation): at the top concentration
Source text: National Center for Advancing Translational Sciences [NCATS]
NIH Chemical Genomics Center [NCGC]
U.S. Environmental Protection Agency [EPA]
National Institutes of Environmental Health Sciences [NIEHS]
National Toxicology Program [NTP]
U.S. Food and Drug Administration [FDA]
HTRF phospho-H2AX (Ser139) assay (Cisbio Bioassays, US) enables the quantitative detection of the histone variant H2AX when phosphorylated on serine 139. When double-stranded DNA breaks, either by ionizing radiation or endogenous physiological processes, H2AX becomes phosphorylated at Ser139. This phospho-Ser139 serves as a sensitive biomarker for the detection of such breaks, localizing the site of DNA repair. So, HTRF phospho-H2AX Ser139 is a pertinent assay to study genome stability, the cell cycle, DNA repair, and it serves as a biomarker for cancer, and to understand aging. Wild type CHO-K1 cells were used to identify the inducers of Phospho-H2AX Ser 139 from the Tox21 10K compound collections.
Tox21 Assay Protocol Summary:
The CHO-K1 cells suspended in culture medium containing 10% FBS were dispensed at 1000 cells/ 3 ul/well in 1536-well white wall/solid bottom plates (Greiner Bio-One North America, NC) using a Multidrop Combi (Thermo Fisher Scientific Inc., Waltham, MA). After the assay plates were incubated at 37C overnight, 23 nl of compounds at 15 concentrations (from 5-48 columns) or positive control (from 1 to 4 columns) were transferred to the assay plates using a Pintool station (Wako, San Diego, CA) into each well resulting in a final DMSO concentration of 0.76%. After 3hr incubation at 37C, 1 uL/well Supplemented Lysis buffer (diluted 100 fold blocking reagent in lysis buffer) (HTRF Phospho-H2A.X (S139) Assay kit from Cisbio US Inc., Bedford, MA) was added using a Flying Reagent Dispenser (FRD) (Aurora Discovery, CA). After 10sec spin at 1000 rpm in a plate centrifuge, the assay plates were incubated at room temperature for 30 min. Then followed by the addition of 1 uL/well detection buffer (containing a mixture of two antibodies, one labeled with cryptate, Anti pH2AX (S139)-K and another labeled with d2, Anti H2AX-d2) using FRD. After incubation at room temperature for 24 hr, the time resolved fluorescence at excitation 320 nm and emissions at 665 nm and 620 nm was measured using an Envision plate reader (PerkinElmer, Waltham, MA).
On the % scale 0 is the no-effect control and ±100 the full control effect; potency means the concentration at half of the fitted maximal effect.

Compared with CCOCOCC, CCCCOCC is higher in “activation (H2AX phosphorylation)” value: -4.54% for the first, -0.696% for the second.

First: O=C(O)c1cccc(Cl)n1
Second: Cc1cccc(C)n1
The “activation (H2AX phosphorylation)” value of the first is higher: -0.0471% for the first, -0.404% for the second.

Compared with CC(C)(C)c1n[nH]c(=O)n(N)c1=O, Cc1cncc(C)c1 is higher in “activation (H2AX phosphorylation)” value: -1.59% for the first, -0.274% for the second.

Compared with CN1[C@@H]2CC[C@H]1CC(OC(=O)C(CO)c1ccccc1)C2 (stereo not given in full), c1ccc2c(c1)CCC2 is higher in “activation (H2AX phosphorylation)” value: 0.154% for the first, 2.49% for the second.

First: Brc1ccccn1
Second: Clc1cccnc1
The “activation (H2AX phosphorylation)” value of the first is higher: -0.133% for the first, -4.89% for the second.

Compared with CO[Si](CCC1CCC2OC2C1)(OC)OC (stereo not given), CC1CNCC(C)O1 (stereo not given) is higher in “activation (H2AX phosphorylation)” value: -5.66% for the first, -3.15% for the second.

First: CN1CN(C)CN(C)C1
Second: C=C[C@](C)(O)CC[C@@H]1[C@@]2(C)CCCC(C)(C)[C@@H]2CC[C@@]1(C)O
The “activation (H2AX phosphorylation)” value of the first is lower: -0.429% for the first, 1.34% for the second.

First: SCCCCCCCCS
Second: NCCCCCCNCCCCCCN
The “activation (H2AX phosphorylation)” value of the first is higher: 1.97% for the first, 0.676% for the second.

Going from CC(C)OC(=O)c1cc(C(=O)OC(C)C)cc([N+](=O)[O-])c1 to CCc1cccc(CC)c1N(COC)C(=O)CS(=O)(=O)O, the “activation (H2AX phosphorylation)” value rises from -4.4% to -2.22%.

First: CCOC(=O)CN
Second: C=CC(=O)OCCN(CC)CC
The “activation (H2AX phosphorylation)” value of the first is lower: -2.64% for the first, -2.14% for the second.

Compared with Cc1cccc(N(C)C)c1, CCN(CC)c1cccc(C)c1 is higher in “activation (H2AX phosphorylation)” value: -7.6% for the first, 1.91% for the second.

Going from CCc1c(Br)c(Br)c(Br)c(Br)c1Br to Cc1cccc(Br)c1, the “activation (H2AX phosphorylation)” value rises from -5.93% to 1.29%.

First: O=CC1CC1
Second: CC(=O)C=O
The “activation (H2AX phosphorylation)” value of the first is higher: 2.2% for the first, -0.783% for the second.

Going from C=CC(C)C#N (stereo not given) to C/C=C/c1ccc(OC)c(OC)c1, the “activation (H2AX phosphorylation)” value falls from 1.44% to 0.269%.

Going from CCCC(=O)OCC(COC(=O)CCC)OC(=O)CCC to CCCCCCCCCCc1ccccc1, the “activation (H2AX phosphorylation)” value rises from -6.49% to -1.49%.

In the case of O=C(Nc1ccc(Cl)c(Cl)c1)c1cc(Cl)cc(Cl)c1O, the “activation (H2AX phosphorylation)” value is reported as 3.83%.

Going from COc1ccccc1OCCNCC(O)COc1cccc2[nH]c3ccccc3c12 (stereo not given) to CNCC[C@H](Oc1cccc2ccccc12)c1cccs1, the “activation (H2AX phosphorylation)” value rises from -9.54% [at 70.9 µM] to -0.133% [at 70.9 µM].

First: CCCCCCCCCCCCCc1ccccc1
Second: CCOC(=O)C1=C(C)NC(C)=C(C(=O)OCC)C1c1ccccc1/C=C/C(=O)OC(C)(C)C
The “activation (H2AX phosphorylation)” value of the first is higher: -2.18% [at 70.9 µM] for the first, -7.8% [at 70.9 µM] for the second.

Going from COc1cc(C(=O)NS(=O)(=O)c2ccccc2C)ccc1Cc1cn(C)c2ccc(NC(=O)OC3CCCC3)cc12 to CC(=O)Oc1ccc(C2(c3ccc(OC(C)=O)cc3)C(=O)Nc3ccccc32)cc1, the “activation (H2AX phosphorylation)” value falls from 6.43% [at 70.9 µM] to -0.107% [at 70.9 µM].

For O=C(Nc1ccc(Cl)cc1)Nc1ccc(Cl)c(C(F)(F)F)c1, the “activation (H2AX phosphorylation)” value was 0.5% [at 70.9 µM].

For Cc1c(C)n(Cc2ccccc2)c2ccc(C(=O)OCCN(C)C)cc12, the Potency was 6.19 µM (active).
In the case of CNC(=S)NN, the Potency is reported as 89.8 µM (active).
